Sampled rows, rich in hits. Any-hit rate of the full collection: about 0.4%.
GAA inhib: blocks human lysosomal alpha-glucosidase. P10253. AID 1466. 200,000 tested, 0.005% active. purified human GAA, 4-MU-alpha-glucoside fluorescence. Potency, µM (doses to about 76.9 µM), actives largely listed as inhibitors
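Activity normalized between no-enzyme (basal) and enzyme-only wells. Conditions: 4 nM human enzyme, 400 uM fluorogenic substrate, citrate/phosphate pH 5.0 with Tween-20, 20 min room temperature, compounds up to 77 uM.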
GAA glycogen: alters human alpha-glucosidase cleavage of glycogen | recombinant GAA, glycogen substrate, Amplex Red glucose oxidase fluorescence | Potency, µM (titrated, usually from 76.4 µM), most hits filed as inhibitors | 300,000 tested, 0.38% active | AID 2100;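 further: the screen sought inhibitors and activators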
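qHTS, 1536-well; enzyme 4 nM final; cpd up to 77 uM; substrate bovine liver glycogen 30 ug; 50 mM citrate/phosphate pH 5.0, 0.01% Tween-20; 37 C, 40 min; Amplex Red detection 45 min RT; Hill fit → AC50.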
GLA spleen mod: alpha-galactosidase A (human) modulation | human spleen homogenate, 4MU-alpha-Gal fluorescence, 40 min | P06280 | AID 2107 | Potency, µM (doses to about 80 µM), most hits filed as inhibitors | 240,000 tested, 0.008% active
Target sequence (P06280 32-429 limits assumed): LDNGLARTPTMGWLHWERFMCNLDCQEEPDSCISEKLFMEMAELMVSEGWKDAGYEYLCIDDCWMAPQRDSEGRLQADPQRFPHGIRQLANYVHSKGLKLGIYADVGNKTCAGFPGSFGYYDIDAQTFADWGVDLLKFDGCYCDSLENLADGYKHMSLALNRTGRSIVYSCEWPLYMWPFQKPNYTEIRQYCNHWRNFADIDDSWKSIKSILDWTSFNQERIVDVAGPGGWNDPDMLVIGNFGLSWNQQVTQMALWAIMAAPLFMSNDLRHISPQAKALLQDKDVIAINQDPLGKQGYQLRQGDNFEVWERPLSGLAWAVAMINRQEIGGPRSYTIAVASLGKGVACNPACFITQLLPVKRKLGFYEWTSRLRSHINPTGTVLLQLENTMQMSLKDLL
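Spleen homogenate 1 ug + cpd (titration) + 4-MU-alpha-D-galactopyranoside 1 mM; 37C 40 min; 50 mM citrate/phosphate pH 5.0, 0.01% Tween-20; stop pH 10; fluorescence 365/440; AC50 via Hill.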
GLA inh pH 4.5: blocks human alpha-galactosidase A at pH 4.5; activity change, negative = inhibition, % at 105 µM; purified enzyme, 4-MU-alpha-Gal fluorescence, pH 4.5; 230,000 tested, under 10 active; P06280; AID 1467
GAA spleen mod: lysosomal alpha-glucosidase (human) modulation; Potency, µM (titrated, usually from 79.9 µM), hits mostly inhibitors; human spleen homogenate, 4-MU-alpha-glucoside fluorescence; P10253; 240,000 tested, 0.006% active
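Enzyme source: human spleen homogenate, 1 ug/well. Buffer 50 mM citric acid/K phosphate pH 5.0, 0.01% Tween-20. 4-MU-alpha-glucoside 1 mM; 37 C x 40 min; NaOH/glycine stop; fluorescence.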
A number is an active result; [ ] = remark or other dose. The call rests on the fitted dose curve; in most records, active means well fitted curve in the direction sought with a large enough effect; inconclusive means small, poorly fitted or top-dose-only effect, or another doubt; inactive means no such curve, though single readings can be large; an effect the other way counts as inactive or inconclusive.

Screening CNc1nc(C)cc(C)c1S(=O)(=O)c1ccc(Cl)cc1 returned GAA inhib inactive, GAA glycogen inactive, GLA spleen mod inactive, GLA inh pH 4.5 inactive and GAA spleen mod inactive.
Screening Cc1cnc(C(=O)OCC(=O)C23CC4CC(CC(C4)C2)C3)cn1 returned GAA glycogen inactive.
`O=C(NC1CCCC1)C(c1ccncc1)N(Cc1cccs1)C(=O)c1csnn1` (stereo not given) gave GAA inhib inactive, GAA glycogen 19.8µM, GLA spleen mod inactive, GLA inh pH 4.5 inactive and GAA spleen mod inactive.
CNC(=S)NNc1nc(N2CCOCC2)nc(N2CCOCC2)n1 was read as GAA inhib inactive, GAA glycogen 7.9µM, GLA spleen mod inactive, GLA inh pH 4.5 inactive and GAA spleen mod inactive.
For CCc1cc(CNC(=O)c2ccc(OC)c(OC3CCN(C(C)C)CC3)c2)on1 the results were GAA glycogen inactive.
CC(Sc1nc(NCc2ccccc2)nc(N(C)C)n1)C(=O)Nc1ccccc1 (stereo not given) was read as GAA inhib inactive, GAA glycogen inactive, GLA spleen mod inactive, GLA inh pH 4.5 inactive and GAA spleen mod inactive.
NC(=S)N/N=C1/CCSc2ccc3ccccc3c21 was read as GAA inhib inactive, GAA glycogen 28µM, GLA spleen mod inactive, GLA inh pH 4.5 inactive and GAA spleen mod inactive.
Screening CC(C)(C)C1CCC2(CC1)C(C#N)=C(SCC(=O)Nc1ccccc1)NC(=O)C2C#N (stereo not given) returned GAA inhib inconclusive, GAA glycogen inconclusive, GLA spleen mod inactive, GLA inh pH 4.5 inactive and GAA spleen mod inactive.
COCCCNC(=O)c1ccccc1NS(C)(=O)=O was read as GAA inhib inactive, GAA glycogen inactive, GLA spleen mod inactive, GLA inh pH 4.5 inactive and GAA spleen mod inactive.
Screening COC(=O)c1ccc(CSc2cc(C)c3cc(C)cc(C)c3n2)o1 returned GAA inhib inactive, GAA glycogen inactive, GLA spleen mod inconclusive, GLA inh pH 4.5 inactive and GAA spleen mod inconclusive.
O=C(NCc1ccccc1)C(c1ccncc1)N(C(=O)c1ccccn1)c1ccccc1 (stereo not given) was read as GAA glycogen 11µM.
For O=C(O)c1ccc(O)c(O)c1 the results were GAA inhib inactive, GAA glycogen 5µM, GLA spleen mod inactive, GLA inh pH 4.5 inactive and GAA spleen mod inactive.
For CCCCCCCC1(C)NC(=O)N(c2ccccc2)N1 (stereo not given) the results were GAA inhib inactive, GAA glycogen 25µM, GLA spleen mod inactive, GLA inh pH 4.5 inactive and GAA spleen mod inactive.
For O=S1(=O)CC/C(=N\Nc2ccccc2)c2ccsc21 the results were GAA inhib inactive, GAA glycogen 25.1µM, GLA spleen mod inactive, GLA inh pH 4.5 inactive and GAA spleen mod inactive.
Screening CC(C)(C)NC(=O)C(c1ccncc1)N(Cc1cccs1)C(=O)c1csnn1 (stereo not given) returned GAA glycogen inconclusive, GLA spleen mod inactive, GLA inh pH 4.5 inactive and GAA spleen mod inactive.
For CCOc1ccc2c(c1)-c1c(ssc1=S)C(C)(C)N2C the results were GAA inhib inactive, GAA glycogen inactive, GLA spleen mod inactive, GLA inh pH 4.5 inactive and GAA spleen mod inactive.
Screening Brc1ccc2nc(-c3cccs3)c(NCC3CCCO3)n2c1 (stereo not given) returned GAA inhib inactive, GAA glycogen 6.3µM, GLA spleen mod inactive, GLA inh pH 4.5 inactive and GAA spleen mod inactive.
For COc1cc(C)c(N)cc1C(C)C the results were GAA inhib inactive, GAA glycogen 14.1µM, GLA spleen mod inactive, GLA inh pH 4.5 inactive and GAA spleen mod inactive.
`CN(C)c1ccc(CN(C)C2CCCCC2)cc1` gave GAA inhib inactive, GAA glycogen inactive, GLA spleen mod inactive, GLA inh pH 4.5 inactive and GAA spleen mod inactive.
Screening CN(C(=O)C1CCC(=O)N(Cc2ccccc2F)C1)C1CCOCC1 (stereo not given) returned GAA glycogen inactive.
For COC(=O)c1ccc(CSc2cc(C)c3cccc(C)c3n2)o1 the results were GAA inhib inactive, GAA glycogen inactive, GLA spleen mod 35.5µM, GLA inh pH 4.5 inactive and GAA spleen mod inconclusive.
For CC1(C)Nc2ccc(O)cc2-c2c1ssc2=S the results were GAA inhib inactive, GAA glycogen 39.8µM, GLA spleen mod inactive, GLA inh pH 4.5 inactive and GAA spleen mod inactive.
Screening Cc1ccc(CNC(=O)C2CC(c3ccccc3[N+](=O)[O-])=NO2)cc1 (stereo not given) returned GAA inhib inactive, GAA glycogen inactive, GLA spleen mod inactive, GLA inh pH 4.5 inactive and GAA spleen mod inactive.
For COc1cc(C2Nc3cccc4cccc(c34)N2)ccc1O the results were GAA glycogen inactive.
For Cc1ccccc1C(=O)NN1C(=O)CSC1=S the results were GAA inhib inactive, GAA glycogen inconclusive, GLA spleen mod inactive, GLA inh pH 4.5 inactive and GAA spleen mod inactive.
`COc1ccc(Nc2cc(C)c3cc(NC(=O)Cc4c(F)cccc4Cl)ccc3n2)cc1` gave GAA glycogen inactive.
`COc1cc(/C=N/NC(=O)c2cn(-c3cccc(C)n3)cn2)ccc1O` gave GAA inhib inactive, GAA glycogen 25µM, GLA spleen mod inactive, GLA inh pH 4.5 inactive and GAA spleen mod inactive.
`CCNC(=S)NNc1nc(N2CCOCC2)nc(N2CCOCC2)n1` gave GAA inhib inactive, GAA glycogen inconclusive, GLA spleen mod inactive, GLA inh pH 4.5 inactive and GAA spleen mod inactive.
COCc1cc(C)nc(SCC(=O)c2ccc(O)c(O)c2)c1C#N was read as GAA inhib inactive, GAA glycogen 14.1µM, GLA spleen mod inactive, GLA inh pH 4.5 inactive and GAA spleen mod inactive.
Screening Cc1cccc(NNC(=O)C2CCC2)c1 returned GAA glycogen 7.94µM, GLA spleen mod inactive, GLA inh pH 4.5 inactive and GAA spleen mod inactive.
Screening Cc1ccc(-c2nnc(Nc3ccc(O)cc3)c3ccccc23)cc1S(=O)(=O)NC(C)(C)CO returned GAA glycogen 8.91µM.
For O=C(c1ccc2ncsc2c1)N1CCN(c2ccc(O)cc2)CC1 the results were GAA inhib inactive, GAA glycogen 9.92µM, GLA spleen mod inactive, GLA inh pH 4.5 inactive and GAA spleen mod inactive.
Screening C(=N\Nc1ccccn1)/c1c[nH]c2ccccc12 returned GAA glycogen 35µM, GLA spleen mod inactive, GLA inh pH 4.5 inactive and GAA spleen mod inactive.
Screening COc1cc(Cl)ccc1NC(=O)COc1ccccc1C(=O)N1CCN(c2ccc(O)cc2)CC1 returned GAA inhib inactive, GAA glycogen 17.6µM, GLA spleen mod inactive, GLA inh pH 4.5 inactive and GAA spleen mod inactive.
Screening CC(C)CC(=O)NC(NC(=S)Nc1sc2c(c1C#N)CCCC2)C(Cl)(Cl)Cl (stereo not given) returned GAA inhib inactive, GAA glycogen 28µM, GLA spleen mod inactive, GLA inh pH 4.5 inactive and GAA spleen mod inactive.
For CC(=O)C1C(=O)c2c(cccc2[N+](=O)[O-])C1=Nc1ccccc1C (stereo not given) the results were GAA inhib inactive, GAA glycogen inactive, GLA spleen mod inactive, GLA inh pH 4.5 inactive and GAA spleen mod inactive.
CC(=O)N[C@@H](CC(=O)O)C(=O)O was read as GLA spleen mod inactive, GLA inh pH 4.5 inactive and GAA spleen mod inactive.
Screening Cc1ccc(Nc2c(-c3ccco3)nc3ccccn23)cc1 returned GAA inhib inactive, GAA glycogen inconclusive, GLA spleen mod inactive, GLA inh pH 4.5 inactive and GAA spleen mod inactive.
For COC(=O)c1[nH]c2cc(OC)c(OC)cc2c1NC(=O)Oc1ccccc1 the results were GAA inhib inconclusive, GAA glycogen 35.5µM, GLA spleen mod inactive, GLA inh pH 4.5 inactive and GAA spleen mod inactive.
Cc1cc(C(=O)Cn2nc(C(=O)O)c3ccccc3c2=O)c(C)n1C1CC1 was read as GAA inhib inactive, GAA glycogen inactive, GLA spleen mod inactive, GLA inh pH 4.5 inactive and GAA spleen mod inactive.

Compound activity deposited in PubChem BioAssay by National Center for Advancing Translational Sciences (NCATS).
